# Screening results (PubChem BioAssay)
# Compounds with a hit are over-represented: about 7.5% of the library has one in this group of screens.
# Rab9 prom act – activators of Rab9 promoter. Huh7 Rab9 promoter-luciferase reporter, luminescence, 24 h. Potency, µM (titrated, usually from 9.22 µM), actives largely listed as activators. 320,000 compounds, 2.8% hits; further: nearly all actives have a fitted effect of over 60% in size
#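 Huh7 reporter line, Rab9 promoter upstream of luciferase. Compound exposure 24 h at 37 °C in reduced-serum medium with 10% FBS. Read-out: luminescence.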
# ELG1 genotoxic – genotoxicity induction in ELG1-luciferase HEK293T cells | HEK293T ELG1-luciferase reporter, luminescence, 16 h | Potency, µM (doses to about 46 µM), most hits filed as activators | 330,000 compounds, 1.3% hits; further: nearly all actives have a fitted effect of over 60% in size
#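 HEK293T cells expressing luciferase-tagged ELG1 were exposed to compound or DMSO vehicle for 16 hr at 37 °C and 5% CO2. Luciferase activity was then measured with ONE-Glo after 30 min at room temperature.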
# SMN2 splice enh – SMN2 splice variant enhancement; HEK293 SMN2-luciferase splicing reporter, luminescence, 30-36 h; Potency, µM (titrated, usually from 46.1 µM), most hits filed as activators; 210,000 compounds, 2.8% hits; AID 1458; further: nearly all actives have a fitted effect of over 55% in size
#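 HEK293 cells carry an SMN2 minigene-luciferase reporter in which exon 7 inclusion puts luciferase in frame. Cells were seeded at 2000 cells/well, attached for 10-12 hours, then exposed to compounds for 30-36 hours at 37C before ONE-Glo luminescence.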
# KinaseGlo FLuc – counter-screen: inhibitors of Kinase-Glo firefly luciferase | Q27757 | Kinase-Glo luciferase, ATP luminescence, 8 min | Potency, µM (titrated, usually from 38.3 µM), usual class: inhibitors | 200,000 compounds, 0.28% hits | AID 1379; further: nearly all actives have a fitted effect of over 60% in size
#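 Compound is pinned into ATP-containing buffer (10 uM ATP, imidazole pH 7.2, 7 mM MgCl2). Kinase-Glo luciferase reagent is then added. Light output is recorded following an 8-min room-temperature incubation.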
# FLuc modulator – inhibits or activates purified firefly luciferase, miR-21 counter-screen; P08659; purified FLuc, Km substrates, luminescence inhibition; Potency, µM (series often up to 57.5 µM), hits mostly inhibitors; 360,000 compounds, 6.9% hits; further: nearly all actives have a fitted effect of over 55% in size
# Target sequence (P08659 whole entry, looked up): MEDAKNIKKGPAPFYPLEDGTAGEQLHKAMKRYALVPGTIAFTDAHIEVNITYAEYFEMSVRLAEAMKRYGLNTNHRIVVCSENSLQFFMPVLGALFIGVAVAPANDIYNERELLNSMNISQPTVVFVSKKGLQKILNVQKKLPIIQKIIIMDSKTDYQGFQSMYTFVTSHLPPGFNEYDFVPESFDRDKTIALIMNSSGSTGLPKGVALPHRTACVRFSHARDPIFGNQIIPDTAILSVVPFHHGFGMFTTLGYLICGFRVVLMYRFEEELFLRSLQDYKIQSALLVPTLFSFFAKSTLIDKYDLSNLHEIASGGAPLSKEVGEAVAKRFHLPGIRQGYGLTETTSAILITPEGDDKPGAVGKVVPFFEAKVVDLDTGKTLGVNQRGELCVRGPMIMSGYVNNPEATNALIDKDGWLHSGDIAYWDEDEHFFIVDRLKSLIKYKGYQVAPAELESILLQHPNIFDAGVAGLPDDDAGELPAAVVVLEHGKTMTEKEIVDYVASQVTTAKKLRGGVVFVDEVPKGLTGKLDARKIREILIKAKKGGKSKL
#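 Biochemical qHTS of compounds, final roughly 60 µM downward over six points, against 10 nM purified firefly luciferase using Km concentrations of substrates (10 uM D-luciferin, 10 uM ATP) in Tris acetate pH 7.5 buffer; luminescence output.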
# NPC1 prom act – activates the NPC1 promoter; Huh7 NPC1 promoter luciferase reporter, 24 h; Potency, µM (series often up to 9.22 µM), hits mostly activators; 320,000 compounds, 2.4% hits; further: nearly all actives have a fitted effect of over 60% in size
#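 Compounds in DMSO were transferred onto Huh7 NPC1-luciferase reporter cells pre-incubated 2 h; after 24 h at 37 °C, Amplite reagent was dispensed and luminescence recorded 10 min later.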
# Hits are given with their value; 0 = inactive; ? = inconclusive; - = no result shown; [ ] = dose if it differs, or a comment. The call rests on the fitted dose curve; in most records, active means well fitted curve in the direction sought with a large enough effect; inconclusive means small, poorly fitted or top-dose-only effect, or another doubt; inactive means no such curve, though single readings can be large; an effect the other way counts as inactive or inconclusive.
SMILES,Rab9 prom act,ELG1 genotoxic,SMN2 splice enh,KinaseGlo FLuc,FLuc modulator,NPC1 prom act
CC(=O)Nc1ccc(OS(=O)(=O)c2ccccc2C)cc1,0,0,-,0,0,0
O=C(Nc1ccccc1Br)c1cc(=O)c2ccccc2o1,3.98µM,7.3µM,-,-,12µM,2.51µM
C#CCOc1ccc(C2C(C(=O)OC)=C(C)NC3=C2C(=O)c2ccccc23)cc1OCC (stereo unspecified),-,-,-,-,0,-
CC(C)c1ccc(/C=C/c2ccc(=O)n(C)n2)cc1,1.78µM,10.3µM,11.2µM,0,4.78µM,2.24µM
O=C(c1cc2cc(F)ccc2[nH]1)N1CCc2ccccc21,3.5µM,?,-,-,?,4µM
O=C(NCc1ccccc1Cl)C1CCCN(c2nc3ccsc3c(=O)s2)C1 (stereo unspecified),0,0,0,0,0,0
CC(=O)NC1Sc2ccccc2N=C1c1ccccc1 (stereo unspecified),?,13µM,?,0,12µM,?
CCN(CC)S(=O)(=O)c1ccc(NC(=O)c2cccc3c2C(=O)N(CCOC)C3)cc1,0,0,0,0,0,0
CCn1c(C)nc2cc(C(=O)OC)ccc21,0,0,-,0,0,0
O=C1c2ccccc2C(=O)N1OCc1ccccc1[N+](=O)[O-],0,0,0,0,16.9µM,0
COc1nc(N)nc2c1ncn2[C@@H]1C[C@H](O)[C@@H](CO)O1,-,-,0[9.22 µM],0[7.66 µM],-,-
c1ccc(-c2ccccc2-c2nc(-c3ccncc3)no2)cc1,0,0,3.2µM,0,0,0
COc1ccc2c(c1)c1c(c(=O)n(Cc3ccccc3)c(=O)n1Cc1ccccc1Cl)n2C,-,-,-,-,0,-
COC(=O)Cc1[nH]n(-c2nc3ccccc3s2)c(=O)c1C(C)=Nc1ccc(Cl)cc1,0,0,-,-,12µM,0
Cc1csc2nc(COC(=O)c3ccccc3NC(=O)c3ccc(C(C)(C)C)cc3)cc(=O)n12,-,-,-,-,2.7µM,-
COc1ccc(-c2nn(-c3ccccc3)cc2C(=O)NC2CCC(C)CC2)cc1 (stereo unspecified),0,0,-,-,0,0
Cc1ccc(NC(=O)c2cccc3cccnc23)cc1,1.58µM,?,-,-,5.36µM,2.51µM
C(=N\Nc1nc2ccccc2s1)/c1ccccn1,0,?,-,-,0.076µM,0
O=C(Cc1c(F)cccc1Cl)Nc1ccccc1-c1ccccc1,0,0,-,-,0,0
Cc1cccc(C(=O)NCC(=O)OCC(=O)N2CCc3ccccc32)c1,0,0,0,0,0,0
COc1cc2ccccc2cc1C(=O)N1CCN(c2nc3ccc(F)cc3s2)CC1,-,-,-,-,0,-
CSc1ccccc1C(=O)NCCSc1ccccc1,0,?,0,0,0,0
C=CCn1c(C)nnc1SCC(=O)Nc1nccs1,0.089µM,0,-,-,0,?
O=C(CCC1N=C2c3ccccc3N=C(SCc3cccc(F)c3)N2C1=O)NC1CCCCC1 (stereo unspecified),-,-,-,-,0,-
COc1cccc(-c2nc3c(c(=O)[nH]c(=O)n3Cc3ccccc3)n2CCO)c1OC(F)F,0,0,-,-,0,0
SMILES,Rab9 prom act,ELG1 genotoxic,SMN2 splice enh,KinaseGlo FLuc,FLuc modulator,NPC1 prom act
CC1CCn2c(nc3cc(C(=O)NCCc4ccccc4)ccc32)C1 (stereo unspecified),-,-,-,-,9.5µM,-
C[C@H](CO)N1C[C@H](C)[C@@H](CN(C)C(=O)NC2CCCCC2)Oc2ccc(NS(=O)(=O)c3ccc(F)cc3)cc2C1=O,-,0,-,-,-,-
O=[N+]([O-])c1cc(/C=N/NC(=S)Nc2ccccc2Cl)ccc1Cl,0,0,0,0,0,0
C[C@@H]1COC(=O)[C@@H](Cc2ccc(F)cc2)C/C=C\C[C@@H](CC(=O)N[C@H](CO)Cc2ccccc2)C(=O)N1,-,0,-,-,-,-
Cc1cccc(Nc2nnc(SCC(=O)NC3CCCc4ccccc43)s2)c1 (stereo unspecified),0,0,0,0,6µM,0
COc1cc(/C=C/C(=O)c2ccccc2O)cc(OC)c1OC,0,?,0,0,?,0
CCOc1ccc(-c2cc(CCCC(=O)NCCC(C)C)no2)cc1,0,0,0,0,6µM,0
O=C(N/C(=C\c1cn(-c2ccccc2)nc1-c1ccccc1)C(=O)N1CCOCC1)c1ccccc1,0,0,0,0,0,0
O=C(CSc1ncccc1-c1nc2ccccc2[nH]1)Nc1ccc2c(c1)OCCO2,0,0,0[1.84 µM],0,27µM,0
O=C(Oc1ccc(Cl)cc1)c1ccc2nccnc2c1,0,0,0,0,3.79µM,0
O=C(N/N=C/c1ccncc1)c1cccc(NC(=O)c2ccc(Cl)cc2)c1,0,0,0,0,0,0
CCOC(=O)CSc1nc2cc3c(cc2cc1C#N)OCCO3,?,6.51µM,5.62µM,0,?,2µM
COc1cccc(C(=O)Oc2ccc3ccc(O)cc3c2)c1,0,0,-,-,6µM,0
CCOc1ccc(S(=O)(=O)c2c(C(=O)c3ccc(C)cc3)cnc3cc4c(cc23)OCCO4)cc1,0,0,0,0,0,0
CC(C)CC(=O)Nc1cccc(-c2nc3ccccc3[nH]2)c1,0,0,?,-,17µM,0
Cc1noc(C)c1NC(=O)N(C)C[C@H]1Oc2ccc(NS(=O)(=O)c3cccs3)cc2C(=O)N([C@H](C)CO)C[C@@H]1C,-,0,-,-,-,-
O=C(Nc1cccc(NC(=O)c2ccc(F)cc2)c1)c1ccc(F)cc1,0,0,-,-,0,0
COc1ccc2cc3cc(C(=O)N(C)C4CCCCC4)oc3nc2c1,2.2µM,?,-,-,7.6µM,2.2µM
CC(=O)N1CC(C)Sc2ccc(S(=O)(=O)NC3CCCCC3C)cc21 (stereo unspecified),0,0,-,-,0,0
COc1ccc(C2=NCC(CSc3nnnn3C)S2)cc1 (stereo unspecified),0,?,0,0,?,0
C=CCOc1ccc(CC(=O)O)cc1Cl,-,-,-,0,-,-
Cc1cccc(NC(=O)c2c(NC(=O)c3ccccc3)sc3c2CCCC3)c1,-,-,0,-,?,-
O=C(O)c1ccc2nc(-c3cc4cc(Cl)ccc4oc3=O)[nH]c2c1,-,-,-,-,21µM,-
Cc1ccc(C(=O)Nc2ccc(-c3nc4ccccc4s3)c(O)c2)c(C)c1,-,-,-,-,0,-
O=C(CCN1C(=O)C2CCCCC2C1=O)N1CCN(S(=O)(=O)c2c(F)cccc2F)CC1 (stereo unspecified),0,0,-,-,0,0
SMILES,Rab9 prom act,ELG1 genotoxic,SMN2 splice enh,KinaseGlo FLuc,FLuc modulator,NPC1 prom act
O=C(O)c1cccc(N/N=C/c2cn(-c3ccccc3)nc2-c2cccs2)c1,2µM,?,14µM,0,1.3µM,3.5µM
O=C(Nc1ccc(N2CCCCC2)cc1)c1ccc(F)cc1,0.45µM,1.6µM,3.5µM,0,1.2µM,0.89µM
Cc1cc(C)c2sc(N(Cc3cccnc3)C(=O)CCOc3ccccc3)nc2c1,-,-,-,-,0,-
COc1ccc(-c2ccc(SCC(=O)NCc3ccco3)nn2)cc1OC,0,0,0,0,21.3µM,0
Cc1cccc(NC(=O)Cn2c(=O)n(CCCCCC(=O)NCc3ccccc3)c(=O)c3sccc32)c1,-,-,0,-,0,-
CCN(CC)C(=N)/C(C#N)=N/Nc1ccc(C)cc1,2µM,?,-,-,9.53µM,2µM
CCCCOc1ccc(-c2nnc(-c3ccncc3)o2)cc1,4µM,?,-,-,12µM,?
